High-throughput results: PubChem BioAssay, National Center for Advancing Translational Sciences (NCATS)
Marburg entry inh: qHTS for inhibitors of binding or entry into cells for Marburg Virus | actives 1.8% (n = 300,000) | Marburg virus pseudotyped entry inhibition, cell reporter | Potency, µM (titrated, usually from 37.8 µM), without a hit: at the top dose activity change, negative = inhibition, hits mostly inhibitors | AID 540276, 2011; calls by dose curve; tested in HEK293 cells; also: potency is read from the fitted curve at half-maximal effect; % is scaled to controls: 0 for no effect and ±100 for the full control effect
LASV entry inh: qHTS for Inhibitors of binding or entry into cells for Lassa Virus. Lassa virus pseudotype entry inhibition, cell reporter. Potency, µM (top dose mostly 37.9 µM), for the others: top-dose activity change, negative = inhibition, usual class: inhibitors. actives 1.2% (n = 300,000); calls by dose curve; tested in HEK293 cells; also: potency is read from the fitted curve at half-maximal effect; % is scaled to controls: 0 for no effect and ±100 for the full control effect; nearly all actives have a fitted effect of over 50% in size
Vaccinia Venus: qHTS for Stage-Specific Inhibitors of Vaccinia Orthopoxvirus: Venus Reporter Primary qHTS; Vaccinia virus Venus reporter expression, fluorescence; Potency, µM (doses to about 36.5 µM), for inactives: at the highest dose activity change, negative = inhibition, actives largely listed as inhibitors; actives 0.46% (n = 330,000); AID 720580, 2013; calls by dose curve; tested in A549 cells; also: potency is read from the fitted curve at half-maximal effect; % is scaled to controls: 0 for no effect and ±100 for the full control effect; nearly all actives have a fitted effect of over 30% in size
Vaccinia mCherry: qHTS for Stage-Specific Inhibitors of Vaccinia Orthopoxvirus: mCherry Reporter Primary qHTS. Vaccinia virus mCherry reporter infection, fluorescence. Potency, µM (titrated, usually from 36.5 µM), inactives show at the top dose activity change, negative = inhibition, usual class: inhibitors. actives 0.63% (n = 310,000); calls by dose curve; tested in A549 cells; also: potency is read from the fitted curve at half-maximal effect; % is scaled to controls: 0 for no effect and ±100 for the full control effect; nearly all actives have a fitted effect of over 35% in size
Cycloheximide cs: Cycloheximide Counterscreen for Small Molecule Inhibitors of Shiga Toxin; actives 12% (n = 300,000); cell reporter, cycloheximide protein synthesis inhibition counterscreen; max response, %; in the data active = max response mostly above about 13%, no sharp cut-off; inactive = mostly below about 14%; also: read at 38.3 µM for the half of the compounds with a filed dose; 0% is about no effect
Shiga inhibitor: A qHTS for Small Molecule Inhibitors of Shiga Toxin; actives 9.2% (n = 290,000); Vero cells, Shiga toxin protein synthesis inhibition reporter; inhibition, % at 38.7 µM; in the data active = inhibition mostly above about 28%, no sharp cut-off; inactive = mostly below about 43%; also: 0% is about no effect
* hit, by the source's call; i = inactive; ? = inconclusive; nt = no result given; + = active, no number; [ ] = remark or other dose. The full list was thinned out, with hits kept by preference.

SMILES	Marburg entry inh	LASV entry inh	Vaccinia Venus	Vaccinia mCherry	Cycloheximide cs	Shiga inhibitor
Cc1ccc([N+](=O)[O-])cc1S(=O)(=O)NCC1COc2ccccc2O1 (centres undefined)	nt	nt	nt	nt	9	-9
CCc1cccc(C)c1NC(=O)Cn1c(=O)n(-c2ccc(C)cc2)c(=O)c2c1cnn2C	26%[46.1 µM]	?	-2%	-13%	nt	nt
CCC(=O)NC(Cc1ccccc1)c1nc2ccccc2[nH]1 (centres undefined)	nt	nt	nt	nt	12	11
CC(=O)c1cccc(NC(=O)NC(C)c2ccncc2)c1 (centres undefined)	21%	?	nt	nt	-2	-1
Cn1c(-c2ccc(F)cc2)cnc1NCc1ccc(F)cc1	1%	-2%	?	?	6	28
Cc1ccccc1NC(=O)Cc1nnc(SCC(=O)NC2CCCCC2)n1C	0%[46.1 µM]	5%[46.1 µM]	3%	-15%	10	-6
CCn1c(CNC(=O)c2ccc(OC)cc2)nnc1SCC(=O)Nc1ccc(F)cc1	?	7%[46.1 µM]	-5%	-3%	nt	nt
COc1cccc(S(=O)(=O)N2CCN(S(=O)(=O)c3ccc4c(c3)OCCO4)CC2)c1	nt	nt	nt	nt	-6	-13
CCCn1cnc2sc(CC)cc2c1=O	-6%	7%	-7%	-12%	30*	52*
CN(C(=S)Nc1ccccc1)c1ccccc1	?	1%	-7%	-8%	-3	-8
O=C1/C(=C\Nc2ccc(Cl)cc2)CCN1c1ncccn1	?	-17%	-13%	nt	23*	89*
Cc1ccc(S(=O)(=O)/C(C#N)=C/c2ccccc2OCc2ccccc2)cc1	?	?	-19%	-13%	8	-6
Cc1ccccc1-c1noc(CSc2nc(-c3ccc(F)cc3)cc(=O)[nH]2)n1	nt	-2%[46.1 µM]	-8%	i	nt	nt
O=C(Nc1ccc(Cl)cc1)OCCN1CCN(Cc2ccccc2)CCC1=O	nt	nt	nt	nt	34*	+
Cc1nc2ccc(S(=O)(=O)NCC(=O)Nc3ccc(F)cc3)cc2s1	nt	nt	-3%[7.34 µM]	0%[7.34 µM]	-7	3
Nc1ccccc1SCC(=O)Nc1nc(-c2ccccc2)cs1	?	?	?	?	20*	62
CCn1c(C)nc2cc(C(=O)NNC(=S)Nc3ccccc3Cl)ccc21	?	3%	-23%	-6%	40*	51*
CN(CCc1ccccn1)C(=O)Nc1ccc(F)cc1	5%	27%	3%	nt	-5	3
Cc1nc(Sc2ccccc2)c(C#N)cc1-c1ccccc1	16%	4%	nt	nt	28*	50*
O=C(NCc1ccco1)Nc1ccc(OC(F)(F)F)cc1	-3%	nt	nt	nt	18*	20
O=C(CSc1nnc2ccccn12)c1ccc(Cl)cc1	23%	?	nt	nt	45*	124*
COc1ccc(NC(=S)Nc2cccc3cnccc23)cc1	0%	11%	-7%	-15%	-3	32
CC1N(C)c2cc(NC(=O)c3ccco3)c(P(=O)(Nc3ccc([N+](=O)[O-])cc3)N3CCOCC3)cc2C1(C)C (centres undefined)	?	?	10%	-14%	24	56*
CC(=O)N(/N=C1/C(=O)Nc2ccccc21)c1ccccc1	20%[46.1 µM]	18%[46.1 µM]	-2%	-28%	28*	44*
COc1ccccc1C(=O)Nc1ccc2c(c1)C(=O)NC2=O	nt	nt	-20%	-28%	28*	22*
SMILES	Marburg entry inh	LASV entry inh	Vaccinia Venus	Vaccinia mCherry	Cycloheximide cs	Shiga inhibitor
COc1cc(/C=N/NC(=O)CCN2CCCCC2)ccc1O	18%[46.1 µM]	6%	?	?	-2	3
O=C(c1cc(-c2cccs2)on1)N1CCc2ccccc2C1	14%	15%	-1%	-15%	18	47*
CCOc1ccc(C(=O)NCCc2ccccc2)cc1	?	8.2µM*	-4%	i	24*	32
Cc1cc(NC(=O)c2cccc(F)c2)ncc1NC(=O)c1ccco1	?	4%	1%	-6%	21*	50
COc1ccc(NC(=O)CSCc2cnn(-c3ccccc3)c2-n2cccc2)cc1	-2%[46.1 µM]	4%[46.1 µM]	-16%	-12%	nt	nt
Nc1c(-c2ccsc2)cnc2ncnn12	18%[46.1 µM]	19%	-2%	i	11	2
Cc1ccc(O)c(C2=Nc3ccccc3C2(C)C)c1	nt	nt	-3%	i	49*	89*
Cc1ccc(N2C(=O)c3ccccc3C2Nc2cccnc2)nc1 (centres undefined)	0%	3%	-9%	31%	36*	46
